Experimental data: PubChem BioAssay AID1259339 (Broad Institute, 2017)
A number with no mark means an inactive call. Active and inactive are the calls of the source.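 How the source made its calls: active means fitted AC50 no higher than ten times the top tested dose (cut at about 90 µM in these data); inconclusive means flat curve with 30 to 70% signal loss, or bad fit; inactive means AC50 beyond ten times the top dose.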

Experiment: TruHit bead signal quenchers or artefacts – biochemical, TruHit kit, artefact control, dose response (AID 1259339)

Structure (SMILES)	AC50
O=C(COC(=O)c1cc(-c2cccs2)nc2ccccc12)NCc1ccco1	40.2 µM (active)
O=C(Cc1ccc(S(=O)(=O)N2CCOCC2)s1)Nc1nc2c(s1)CCCC2	29.2 µM (active)
O=C(CCN1CCOCC1)c1ccc2c(c1)OCCO2	inactive
NC(=O)C1(N2CCCCC2)CCN(c2ncc(NC(=O)c3cccc(Cl)c3)cc2C(=O)O)CC1	> 160 µM
Cc1ccc(Nc2nc(C(=O)Nc3ccc(Cl)cc3)nc3ccccc23)cc1	inactive
O=C(NCc1ccco1)c1c2c(nc3ccccc13)CCC2	82.4 µM (active)
Cc1ccc(C(=O)Nc2ccc(N3CCC(C(N)=O)(N4CCCCC4)CC3)c(C(=O)O)c2)cc1	inactive
CCCN1CCCn2nc(CNC(=O)[C@H]3CC[C@@H](N)C3)cc2C1	inactive
Cc1nc(C)c(C(=O)Nc2ncc([N+](=O)[O-])s2)o1	40.7 µM (active)
O=S(=O)(Nc1nccs1)c1ccc(-n2cccc2)cc1	18.8 µM (active)
C(=C\c1ccco1)/c1nc2ccccc2[nH]1	22.5 µM (active)
COc1ccc(-c2nnc(-c3nc(Nc4ccc(NC(C)=O)cc4)c4ccccc4n3)o2)cc1	> 160 µM
N#CNc1nc(O)cc(=O)[nH]1	inactive
O=S(=O)(Nc1nc2ccc(S(=O)(=O)N3CCCCC3)cc2s1)c1ccccc1	76.8 µM (active)
COc1ccc(S(=O)(=O)N2CCN(C(=O)c3cc4c(s3)CCC4)CC2)cc1	> 160 µM
NC(=O)C1(N2CCCCC2)CCN(c2ncc(NC(=O)c3ccccc3)cc2C(=O)O)CC1	inactive
Nc1ccc(-c2cccc(CN3CCCC3)c2)cc1	inactive
O=c1/c(=C/c2ccco2)sc2nc3ccccc3n12	> 160 µM

Structure (SMILES)	AC50
O=C(Nc1nc(-c2ccco2)c(-c2ccco2)s1)c1ccc(F)cc1F	4.41 µM (active)
COc1c(C(=O)O)csc1Br	0.373 µM (active)
O=C(Nc1nccs1)c1cc(-c2ccco2)nc2ccccc12	29 µM (active)
Cc1cncc(-c2ccc(S(N)(=O)=O)cc2F)c1	inactive
CC(=O)c1sc2nc(-c3ccco3)ccc2c1N	43.6 µM (active)
CCCc1cc(C(=O)N2CC[C@H]3CNC[C@H]32)n(C)n1	inactive
O=C(O)CCc1ccc(-c2cccs2)n1NC(=O)c1ccco1	> 160 µM
c1ccc(-c2nc(-c3ccco3)n3ccccc23)cc1	27.2 µM (active)
CN(C)c1ccc(CN2C[C@H]3CC[C@@H]2CN(C(=O)c2ccncc2)C3)cn1	inactive
O=C(Nc1nccs1)c1cc(-c2ccccn2)nc2c(Cl)cccc12	2.07 µM (active)
O=C(COC(=O)c1ccc(F)cc1F)Nc1ncccn1	inactive
CC(C)C(CC(=O)NCc1ccco1)c1ccco1 (stereo unspecified)	66.5 µM (active)
O=C(Nc1nc(-c2nc3ccccc3s2)cs1)c1ccco1	inactive
N#Cc1c(N)oc(-c2ccco2)c1-c1ccco1	29.9 µM (active)
O=C(Nc1nc(-c2ccco2)c(-c2ccco2)s1)c1ccco1	0.98 µM (active)
Cn1ncc2c(NNC(=O)c3cc(O)cc(O)c3)ncnc21	inactive
OCc1ccc(O)c2ncccc12	> 160 µM
O=C(Nc1nnc(-c2ccco2)s1)c1ccccc1	inactive
